The values that follow come from PubChem BioAssay (NCATS).

Results filed as inconclusive are left out. Activity calls are given as the source filed them. Unless noted, the call rests on the fitted dose curve; in most records, active means well fitted curve in the direction sought with a large enough effect; inconclusive means small, poorly fitted or top-dose-only effect, or another doubt; inactive means no such curve, though single readings can be large; an effect the other way counts as inactive or inconclusive.

The target of assay [1] is Thyrotropin receptor (Homo sapiens) (UniProt P16473). Nature of the assay: qHTS Assay for Antagonists of the Thyroid Stimulating Hormone Receptor (AID 488980). Further: series mostly up to about 58 µM; 0% is about no effect. Summed up:
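Inhibition of TSH-stimulated cAMP accumulation was quantified by homogeneous time-resolved FRET in TSHR-transfected HEK293 cells. Agonist: TSH, 4 nM final (EC80).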
A general note: Quantitative high-throughput screening tests each substance at several concentrations.

The target of assay [2] is D(1A) dopamine receptor (Homo sapiens) (UniProt P21728). Nature of the assay: HTS Assay for Allosteric Agonists of the Human D1 Dopamine Receptor: Primary Screen for Agonists (AID 488981). Further: potency means the concentration at half of the fitted maximal effect. On activation: 0% is about no effect. Summed up: (§1)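 Tetracycline-induced HEK293 T-REx cells force-coupled to calcium signalling were incubated overnight at 30 C and dye-loaded at room temperature. Calcium flux over 180 s after compound addition flagged agonists; a further 180 s read after EC20 dopamine flagged potentiators.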

Assay [3] has the same target. Nature of the assay: HTS Assay for Allosteric Agonists of the Human D1 Dopamine Receptor: Primary Screen for Potentiators (AID 488982). Further: potency means the concentration at half of the fitted maximal effect. The essentials:
as §1

Assay [4] shares this target. In words: HTS Assay for Allosteric Agonists of the Human D1 Dopamine Receptor: Primary Screen for Antagonists (AID 488983).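 Further: calcium flux response to an EC80 dopamine challenge measured with no-wash dye; on the % scale 0 is the no-effect control and ±100 the full control effect; nearly all actives have a fitted effect of over 65% in size.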 Summed up: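 Screening of inducible HEK293 T-REx D1 cells: compound first, EC80 dopamine 180 s later, each phase read kinetically for calcium over 180 s.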
Assay [5] can be described thus: Validation screen for small molecules that induce genotoxicity in human embryonic kidney (HEK293T) cells expressing luciferase-tagged ELG1 (AID 493106). Further: 0% is about no effect. Summed up:
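Reporter-gene quantitative HTS in HEK293T cells carrying luciferase-tagged ELG1, whose level climbs under genotoxic stress. Compound exposure lasts 16 hr at 37 °C before luciferase detection.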

The target in assay [6] is Thyrotropin-releasing hormone receptor (Homo sapiens) (UniProt P34981). Nature of the assay: qHTS for Small Molecule Agonists and Allosteric Enhancers of Human TRH Receptor: Validation Screen for Agonists (AID 493127;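 active means calcium activation more than 3 SD above the typical response in the agonist read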;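 further: intracellular calcium rise by fluo-8 fluorescence before TRH EC20 addition; 0% is about no effect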). As to conditions: TRH receptor agonist cell assay; at 2 µM; stronger effect = higher value. Summed up:
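Gq-coupled calcium mobilization in TRHR cells after compound addition, monitored kinetically with fluo-8 dye on an FDSS reader.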

A short description of assay [7]: Nrf2 qHTS screen for inhibitors: Validation (AID 493153; active means well fitted inhibition curve with a large enough effect in the main read-out, with a control signal flat, not every such curve was filed as active; further: potency means the concentration at half of the fitted maximal effect). As to conditions: Potency: luciferase luminescence; viability change: measured here: cytotoxicity max response. The essentials: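 Dose-response validation uses reporter A549 cells with firefly luciferase under an antioxidant response element. Compounds stay on cells 18-24 h at 37°C, and luminescence indicates Nrf2-driven transcription.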

The nature of assay [8]: qHTS for Inhibitors of Cell Surface uPA Generation: Validation Assay (AID 493164).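 Further: RAW 264.7 macrophage cells exposed to compound for 18 h; 0% is about no effect.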 The essentials:
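RAW 264.7, 4000 cells/well, o/n plating; cpd 7-pt 1:5 dilution 2.45 nM–38.3 uM final; 18 h, 37 C/5% CO2; ATP-Lite, 5 s luminescence exposure.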

Assay [9] has as its target Galactokinase (Homo sapiens) (UniProt P51570). Nature of the assay: qHTS Validation Assay for Inhibitors of Human Galactokinase (GALK) (AID 493189). Further: 0% is about no effect. Summed up: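 Enzyme activity is inferred from ATP consumption: human GALK phosphorylates galactose (100 uM) using 35 uM ATP for 1 h at room temperature, and luciferase-based Kinase-Glo Plus reports unconsumed ATP.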
Assay [10] is described as follows: Validation screen for small molecules that induce DNA re-replication in SW480 colon adenocarcinoma cells (AID 504364). Further: 0% is about no effect. The essentials: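 Cells are treated 48 hr with test compound, stained 40 min with Hoechst at 37 C, and scanned for nuclear fluorescence; compounds inducing re-replication increase nuclei with elevated intensity.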
In assay [11] the target is Peptidyl-prolyl cis-trans isomerase NIMA-interacting 1 (Homo sapiens) (UniProt Q13526). In words: qHTS Validation Assay to Find Inhibitors of Pin1 (AID 504536; active means well fitted inhibition curve with a large enough effect in the polarisation, with a control signal flat, not every such curve was filed as active; the % refers to the polarisation;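 further: 0% = full Pin1 enzyme wells and -100% = no-enzyme wells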). Summed up:
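Fluorescence polarization competition: compounds (titration) displace HiFluor-488-labeled Pin1-1b peptide from Pin1 (0.3 uM final) in pH 7.5 HEPES buffer with DTT, 10 min at room temperature; %Activity normalized to no-enzyme wells, curves fitted.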

Assay [12] deals with Phosphoglycerate kinase, glycosomal (Trypanosoma brucei brucei) (UniProt P07378). Nature of the assay: qHTS Validation Assay to Find Inhibitors of Phosphoglycerate Kinase (AID 504547).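 Further: control wells lack PGK and mark full inhibition.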 The essentials: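 Substrate/PGK mix plus compound; reaction started with GAPDH (100nM final) to form 1,3-BPG; 60 min RT; Kinase-Glo Plus 10 min; luminescence. TEA 100mM pH 7.6, MgCl2 5mM, Tween-20 0.01%.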

Assay [13] deals with phosphoglycerate mutase (Leishmania major) (UniProt Q4Q090). Nature of the assay: qHTS Validation Assay to Find Inhibitors of Phosphoglycerate Mutase (AID 504548).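 Further: end-point luminescence from Kinase-GloPlus after the PGAM reaction; series mostly up to about 58 µM; on the % scale 0 is the no-effect control and ±100 the full control effect.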 As to conditions: Potency: inhibition qHTS. The essentials: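 Inhibition of L. major PGAM was assessed by Kinase-GloPlus luminescence following a 45-minute room-temperature reaction with enzyme at 1.25nM final.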

The target of assay [14] is Ubiquitin carboxyl-terminal hydrolase 1 (Homo sapiens) (UniProt O94782). In words: Inhibitors of USP1/UAF1: Pilot qHTS (AID 504865). Further: nearly all actives have a fitted effect of over 35% in size. Further: potency means the concentration at half of the fitted maximal effect. The essentials:
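Enzyme-free wells gave the negative control, while test wells held 1nM USP1/UAF1 preincubated with compound for 15 min at room temperature. Ub-Rho at 150nM final started the reaction, and fluorescence at 480/540 nm was recorded kinetically.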

Assay [15] is described as follows: qHTS for Inhibitors of ATXN expression: Validation of Cytotoxic Assay (AID 588349).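 Further: cells exposed to compound for 72 hr; on the % scale 0 is the no-effect control and ±100 the full control effect.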 The essentials: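 HEK293, compound dose series, 72 hr / 37 degrees C; viability via CellTiter Glo (intracellular ATP).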
Assay [16] in a line: qHTS for Inhibitors of ATXN expression: Validation (AID 588378). Further: nearly all actives have a fitted effect of over 75% in size. Further: potency means the concentration at half of the fitted maximal effect. The essentials: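 After a 2 h attachment and 24 h compound incubation, HEK293-ATXN2-FFLuc wells are read for fluorescence at 405 nm excitation/525 nm emission as a viability measure, then for Bright-Glo luminescence reflecting ATXN2 expression.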
Assay [17] deals with ATPase family AAA domain-containing protein 5 (Homo sapiens) (UniProt Q96QE3). Nature of the assay: Validation screen for small molecules that inhibit ELG1-dependent DNA repair in human embryonic kidney (HEK293T) cells expressing luciferase-tagged ELG1 (AID 493107). Further: nearly all actives have a fitted effect of over 70% in size. Further: potency means the concentration at half of the fitted maximal effect. Summed up:
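Quantitative HTS in HEK293T cells carrying luciferase-tagged ELG1, stimulated with 5-fluorouridine alongside compound for 16 hr. Loss of luciferase signal marks inhibition of ELG1 response.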

Chain of Peptidyl-prolyl cis-trans isomerase NIMA-interacting 1 (Homo sapiens) (Q13526 whole entry, looked up): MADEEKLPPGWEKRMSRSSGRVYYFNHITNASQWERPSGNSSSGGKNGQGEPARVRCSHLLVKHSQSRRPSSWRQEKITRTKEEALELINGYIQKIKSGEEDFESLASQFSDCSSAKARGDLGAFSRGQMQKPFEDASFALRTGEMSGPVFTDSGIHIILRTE
Chain of ATPase family AAA domain-containing protein 5 (Homo sapiens) (Q96QE3 whole entry, looked up, the tested form may be a part): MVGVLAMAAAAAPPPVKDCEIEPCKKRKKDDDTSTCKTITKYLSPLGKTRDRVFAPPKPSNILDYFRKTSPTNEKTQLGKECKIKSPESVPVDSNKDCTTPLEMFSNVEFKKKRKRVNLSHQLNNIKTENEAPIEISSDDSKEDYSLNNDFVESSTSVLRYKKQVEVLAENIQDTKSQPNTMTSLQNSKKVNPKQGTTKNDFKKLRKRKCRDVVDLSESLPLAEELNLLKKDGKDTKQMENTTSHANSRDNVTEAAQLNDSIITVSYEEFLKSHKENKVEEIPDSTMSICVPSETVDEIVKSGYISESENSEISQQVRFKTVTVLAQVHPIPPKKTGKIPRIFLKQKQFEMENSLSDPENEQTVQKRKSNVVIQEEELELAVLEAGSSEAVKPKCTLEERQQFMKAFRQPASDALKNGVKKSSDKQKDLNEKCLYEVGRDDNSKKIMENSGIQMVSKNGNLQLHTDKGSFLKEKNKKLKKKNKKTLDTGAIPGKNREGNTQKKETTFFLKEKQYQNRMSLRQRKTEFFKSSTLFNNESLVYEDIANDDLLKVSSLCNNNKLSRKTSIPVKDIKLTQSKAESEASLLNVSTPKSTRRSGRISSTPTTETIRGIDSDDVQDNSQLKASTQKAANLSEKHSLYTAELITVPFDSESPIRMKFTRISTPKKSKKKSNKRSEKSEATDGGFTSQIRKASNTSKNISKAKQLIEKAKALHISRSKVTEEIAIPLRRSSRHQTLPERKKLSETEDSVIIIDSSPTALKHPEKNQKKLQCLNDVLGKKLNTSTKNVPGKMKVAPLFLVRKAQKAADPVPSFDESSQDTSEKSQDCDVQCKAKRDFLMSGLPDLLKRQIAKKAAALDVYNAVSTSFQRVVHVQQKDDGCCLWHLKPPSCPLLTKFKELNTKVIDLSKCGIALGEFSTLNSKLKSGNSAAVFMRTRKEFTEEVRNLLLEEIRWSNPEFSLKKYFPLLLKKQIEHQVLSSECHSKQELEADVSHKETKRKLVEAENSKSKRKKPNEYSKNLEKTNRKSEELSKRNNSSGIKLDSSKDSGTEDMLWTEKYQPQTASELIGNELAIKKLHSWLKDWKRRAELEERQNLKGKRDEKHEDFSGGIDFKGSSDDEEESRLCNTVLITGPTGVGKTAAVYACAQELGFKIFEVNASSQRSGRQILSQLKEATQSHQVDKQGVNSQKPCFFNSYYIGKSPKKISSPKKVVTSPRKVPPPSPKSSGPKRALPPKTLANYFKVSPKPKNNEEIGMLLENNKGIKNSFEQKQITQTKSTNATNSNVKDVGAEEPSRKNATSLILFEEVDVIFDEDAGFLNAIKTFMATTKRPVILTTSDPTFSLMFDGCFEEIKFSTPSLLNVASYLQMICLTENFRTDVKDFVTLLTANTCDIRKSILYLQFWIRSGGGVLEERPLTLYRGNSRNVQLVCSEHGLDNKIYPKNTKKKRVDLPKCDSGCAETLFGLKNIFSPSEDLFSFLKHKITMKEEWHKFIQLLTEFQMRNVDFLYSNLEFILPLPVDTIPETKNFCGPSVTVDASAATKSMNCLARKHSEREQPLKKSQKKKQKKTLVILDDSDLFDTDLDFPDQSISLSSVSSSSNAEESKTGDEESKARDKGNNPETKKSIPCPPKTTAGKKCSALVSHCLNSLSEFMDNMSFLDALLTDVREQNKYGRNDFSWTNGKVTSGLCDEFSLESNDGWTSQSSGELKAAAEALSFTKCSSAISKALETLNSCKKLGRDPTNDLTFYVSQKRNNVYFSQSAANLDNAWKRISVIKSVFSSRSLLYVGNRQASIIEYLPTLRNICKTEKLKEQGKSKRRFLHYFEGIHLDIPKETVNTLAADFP
Chain of Phosphoglycerate kinase, glycosomal (Trypanosoma brucei brucei) (P07378 whole entry, looked up): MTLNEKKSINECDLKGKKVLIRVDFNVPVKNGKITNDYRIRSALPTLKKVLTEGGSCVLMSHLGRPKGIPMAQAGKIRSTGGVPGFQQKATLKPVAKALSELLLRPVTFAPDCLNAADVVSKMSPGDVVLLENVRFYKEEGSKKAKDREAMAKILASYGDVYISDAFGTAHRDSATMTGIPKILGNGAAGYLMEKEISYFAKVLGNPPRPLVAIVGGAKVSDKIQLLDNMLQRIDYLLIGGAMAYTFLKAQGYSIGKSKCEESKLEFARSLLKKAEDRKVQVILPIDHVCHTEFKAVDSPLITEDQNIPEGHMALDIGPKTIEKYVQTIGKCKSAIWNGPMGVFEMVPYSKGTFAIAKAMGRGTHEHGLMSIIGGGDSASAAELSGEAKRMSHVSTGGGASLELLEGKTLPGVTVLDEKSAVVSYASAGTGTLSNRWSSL
Chain of Ubiquitin carboxyl-terminal hydrolase 1 (Homo sapiens) (O94782 whole entry, looked up): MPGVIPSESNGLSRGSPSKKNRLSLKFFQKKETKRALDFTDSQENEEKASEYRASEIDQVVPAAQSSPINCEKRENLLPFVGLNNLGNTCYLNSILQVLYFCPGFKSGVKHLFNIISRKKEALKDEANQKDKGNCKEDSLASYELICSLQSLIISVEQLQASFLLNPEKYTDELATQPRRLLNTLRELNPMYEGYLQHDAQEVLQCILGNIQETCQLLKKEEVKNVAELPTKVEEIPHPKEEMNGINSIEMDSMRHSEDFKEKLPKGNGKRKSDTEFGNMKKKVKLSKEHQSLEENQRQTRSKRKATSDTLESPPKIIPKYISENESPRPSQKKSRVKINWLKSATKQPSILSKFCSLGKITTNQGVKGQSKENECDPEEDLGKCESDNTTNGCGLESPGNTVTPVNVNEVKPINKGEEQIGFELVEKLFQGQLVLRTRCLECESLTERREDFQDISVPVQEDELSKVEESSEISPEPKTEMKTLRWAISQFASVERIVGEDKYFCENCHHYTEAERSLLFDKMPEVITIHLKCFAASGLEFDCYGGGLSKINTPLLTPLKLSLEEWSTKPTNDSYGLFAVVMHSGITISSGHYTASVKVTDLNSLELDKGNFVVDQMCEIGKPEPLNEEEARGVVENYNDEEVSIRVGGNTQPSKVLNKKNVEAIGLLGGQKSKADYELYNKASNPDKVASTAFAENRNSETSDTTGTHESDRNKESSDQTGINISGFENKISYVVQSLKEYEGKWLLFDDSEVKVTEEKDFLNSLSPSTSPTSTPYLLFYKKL
Chain of Galactokinase (Homo sapiens) (P51570 whole entry, looked up): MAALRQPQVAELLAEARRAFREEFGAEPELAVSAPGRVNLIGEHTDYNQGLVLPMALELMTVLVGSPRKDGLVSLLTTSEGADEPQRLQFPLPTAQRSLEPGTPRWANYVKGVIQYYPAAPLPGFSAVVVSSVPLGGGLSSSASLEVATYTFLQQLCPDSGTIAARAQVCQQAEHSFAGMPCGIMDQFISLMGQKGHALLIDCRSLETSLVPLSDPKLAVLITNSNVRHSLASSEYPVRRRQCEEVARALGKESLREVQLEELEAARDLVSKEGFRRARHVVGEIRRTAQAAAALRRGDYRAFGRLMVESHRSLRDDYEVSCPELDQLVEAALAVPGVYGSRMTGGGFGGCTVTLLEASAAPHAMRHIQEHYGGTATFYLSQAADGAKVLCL
Chain of phosphoglycerate mutase (Leishmania major) (Q4Q090 1-553): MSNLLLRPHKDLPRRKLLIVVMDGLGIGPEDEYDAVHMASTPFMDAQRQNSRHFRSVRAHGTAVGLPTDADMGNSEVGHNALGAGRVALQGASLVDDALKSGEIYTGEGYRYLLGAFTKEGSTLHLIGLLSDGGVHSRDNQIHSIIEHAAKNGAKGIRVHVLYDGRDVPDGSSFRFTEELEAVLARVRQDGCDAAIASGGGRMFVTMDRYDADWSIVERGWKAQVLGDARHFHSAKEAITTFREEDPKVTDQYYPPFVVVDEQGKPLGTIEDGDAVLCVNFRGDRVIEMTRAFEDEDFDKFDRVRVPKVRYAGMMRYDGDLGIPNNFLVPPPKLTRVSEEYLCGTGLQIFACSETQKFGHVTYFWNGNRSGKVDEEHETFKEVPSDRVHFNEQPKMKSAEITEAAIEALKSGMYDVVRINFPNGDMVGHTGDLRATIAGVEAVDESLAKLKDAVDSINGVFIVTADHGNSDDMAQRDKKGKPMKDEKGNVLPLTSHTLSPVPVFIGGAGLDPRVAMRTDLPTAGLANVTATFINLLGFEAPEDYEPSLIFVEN
Chain of D(1A) dopamine receptor (Homo sapiens) (P21728 whole entry, looked up): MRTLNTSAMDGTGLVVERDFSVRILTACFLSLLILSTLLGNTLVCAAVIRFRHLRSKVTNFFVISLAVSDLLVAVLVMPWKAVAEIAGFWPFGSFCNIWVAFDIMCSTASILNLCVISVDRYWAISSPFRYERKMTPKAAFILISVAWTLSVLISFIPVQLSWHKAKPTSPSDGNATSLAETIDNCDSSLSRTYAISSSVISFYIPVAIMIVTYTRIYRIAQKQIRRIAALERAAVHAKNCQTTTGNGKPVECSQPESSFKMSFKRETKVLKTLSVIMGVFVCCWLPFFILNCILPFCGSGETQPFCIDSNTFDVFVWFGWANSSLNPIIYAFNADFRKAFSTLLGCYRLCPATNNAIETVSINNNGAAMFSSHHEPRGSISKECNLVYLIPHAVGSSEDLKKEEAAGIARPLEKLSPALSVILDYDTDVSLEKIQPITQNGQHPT
Chain of Thyrotropin-releasing hormone receptor (Homo sapiens) (P34981 whole entry, looked up): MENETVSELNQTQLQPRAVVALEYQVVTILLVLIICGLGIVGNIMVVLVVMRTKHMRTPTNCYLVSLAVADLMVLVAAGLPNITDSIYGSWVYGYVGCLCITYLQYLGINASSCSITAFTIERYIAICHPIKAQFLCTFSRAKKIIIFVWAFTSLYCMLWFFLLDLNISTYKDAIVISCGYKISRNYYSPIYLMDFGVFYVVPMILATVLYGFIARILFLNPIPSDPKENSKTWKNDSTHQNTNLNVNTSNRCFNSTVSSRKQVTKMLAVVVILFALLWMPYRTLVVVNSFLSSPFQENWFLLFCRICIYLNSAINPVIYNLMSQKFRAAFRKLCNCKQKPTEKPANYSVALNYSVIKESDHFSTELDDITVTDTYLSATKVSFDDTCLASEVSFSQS

For `Cc1nc2c(OCc3ccccc3)cccn2c1CC#N`, the compound was classed as inactive in [1] and in assay [8]. Also, the Potency entry in assay [2], in assay [3], in assay [4], in assay [5], in assay [7] and in assay [9] was “inactive” throughout. Besides, the Potency entry in assay [10], in [11], in assay [12], in [13], in [14] and in assay [15] was “inactive” throughout. Moreover, in assay [16], the Potency result is “inactive”. In [6], the activation is 0.25% (inactive). In addition, the viability change in assay [7] was -7.51%.
As for `O=C(O)c1cccnc1C(=O)O`, the call in assay [1] and in assay [8] was inactive. The Potency entry in assay [2], in assay [3], in [4], in assay [5], in assay [17] and in assay [7] was “inactive” in each case. Besides, the Potency entry in assay [10], in [11], in [12], in [13], in assay [14] and in assay [16] was “inactive” throughout. Also, the viability change in [7] came out at 1.3%.
With `Fc1ccc(CN(C2=NCCN2)c2c(Cl)cccc2Cl)cc1`, the outcome in assay [1] and in assay [8] was inactive. The Potency result in assay [2], in [3], in assay [4], in assay [5], in [7] and in assay [9] was “inactive” in each case. The Potency result in assay [10], in assay [11], in assay [12], in assay [13] and in assay [14] was “inactive” each time. The activation in assay [6] was 1.31% (inactive). In addition, the viability change in [7] was -18.2%.
For the compound `N#CC(C#N)=C(N)/C(C#N)=C/c1ccc(O)cc1`, the outcome in [1] and in assay [8] was inactive. Further, the Potency entry in assay [2], in [3], in assay [4], in [17], in assay [7] and in [9] was “inactive” in each case. Moreover, the Potency result in assay [10], in assay [11], in assay [12], in assay [13], in assay [14] and in assay [15] was “inactive” each time. Also, the Potency result in [16] is “inactive”. For the same compound, in assay [6], the activation is 0.25% (inactive). In addition, in assay [7], the viability change was 1.78%.
On to `CC(=O)O[C@H]1Cc2ccccc2N(C(N)=O)c2ccccc21`, for which the Potency entry in assay [2], in [3], in [4], in assay [5], in assay [17] and in assay [7] was “inactive” each time. Besides, the Potency entry in [11], in assay [13], in assay [14], in assay [15] and in assay [16] was “inactive” throughout. Besides, the viability change in assay [7] was -3.02%. In addition, in assay [8], the compound was classed as inactive.
Turning to `CN1CCN(c2nc3cc(C(F)(F)F)ccc3n3cccc23)CC1`, the call in assay [1] and in assay [8] was inactive. Besides, the Potency result in [2], in assay [3], in assay [5], in [17], in [7] and in assay [9] was “inactive” each time. The Potency result in [10], in assay [11], in assay [12], in [13] and in [14] was “inactive” in each case. Further, in [6], the activation was 1.06% (inactive). In [7], the viability change was determined as 3.07%.
Take `CCCCC[C@H](CC(=O)NO)C(=O)N[C@H](C(=O)N1CCC[C@H]1CO)C(C)C`: the compound was called inactive in assay [1] and in assay [8]. Moreover, the Potency entry in assay [2], in assay [3], in [4], in [9], in assay [10] and in [11] was “inactive” each time. Further, the Potency entry in assay [12], in assay [13] and in assay [14] was “inactive” each time. In addition, the activation in [6] is -2.88% (inactive). Moreover, the Potency in assay [7] is 16.4 µM (active). Moreover, the viability change in assay [7] turned out to be 2.77%.
`Cn1c(=O)c2[nH]c(C3CCCC3)nc2n(C)c1=O`: the call in [1] and in assay [8] was inactive. In addition, the Potency entry in assay [3], in assay [4], in [5], in assay [7], in assay [9] and in assay [10] was “inactive” each time. The Potency entry in assay [11], in assay [12], in assay [13], in assay [14] and in assay [16] was “inactive” in each case. The activation in [6] was 0.125% (inactive). Also, the viability change in assay [7] came to 1.08%.
With `CC(C)(C)c1cc(/C=C(\C#N)C(N)=S)cc(C(C)(C)C)c1O`, the compound was classed as inactive in [1] and in assay [8]. Further, the Potency result in [3], in [5], in assay [9], in assay [10] and in assay [12] was “inactive” in each case. In addition, the activation in assay [6] was 10.6% (inactive).
For `CCCCCCCC/C=C\CCCCCCCC(=O)NCCc1ccc(O)c(O)c1`, the compound was classed as inactive in [1] and in assay [8]. In addition, the Potency entry in assay [2], in assay [4], in assay [9], in [10], in assay [11] and in assay [12] was “inactive” each time. Further, in [13], the Potency entry was “inactive”. Moreover, the figures for the Potency in assay [3] and in [16] were 4.61 µM (active) and 20 µM (active), respectively. The activation in assay [6] was 1.94% (inactive).
In the case of `CC(/C=C/c1cccc(Oc2ccc(F)cc2)c1)N(O)C(N)=O` (configuration not stated), the outcome in [1] and in [8] was inactive. In addition, the Potency entry in [3], in [4], in [7], in assay [9], in [10] and in assay [11] was “inactive” throughout. Also, the Potency result in assay [12], in [13], in assay [14] and in [16] was “inactive” throughout. In addition, the activation in assay [6] was 1% (inactive). Moreover, the viability change in assay [7] was determined as 3.6%.
For the compound `O=C(O)C1=CCNCC1`, the outcome in [1] and in [8] was inactive. The Potency entry in assay [2], in assay [4], in assay [17], in assay [7], in assay [10] and in assay [11] was “inactive” throughout. Further, the Potency entry in assay [13], in assay [14], in [15] and in assay [16] was “inactive” in each case. Further, the activation in assay [6] is 1.25% (inactive). For the same compound, in [7], the viability change was 7.14%.
Regarding `Nc1ccc2c3c(cccc13)C(=O)NC2=O`, the outcome in assay [1] and in [8] was inactive. Further, the Potency in assay [2] was 11.2 µM (active); in [14] it was 25.1 µM (active). Moreover, the Potency entry in [4], in [17], in assay [9], in [10], in [12] and in assay [15] was “inactive” throughout. Also, in [16], the Potency entry is “inactive”. Further, the activation in assay [6] was 87.4% (active).
With `O=S(=O)(c1cccc2c(Cl)cccc12)N1CCCNCC1`, the compound was classed as inactive in assay [1] and in assay [8]. The Potency result in [3], in assay [4], in assay [5], in assay [7], in assay [9] and in [10] was “inactive” in each case. Further, the Potency entry in [11], in assay [12], in assay [13], in [14] and in [15] was “inactive” throughout. In [6], the activation was 1.56% (inactive). Moreover, the viability change in [7] amounted to 2.63%.
For the compound `CC(C)(C)c1ccc(/C=C/C(=O)Nc2ccc3c(c2)OCCO3)cc1`, the Potency result in assay [2], in assay [3], in assay [4], in assay [5], in assay [11] and in [12] was “inactive” each time. Also, the Potency result in assay [13] was “inactive”. In addition, the Potency in [17] was 18.3 µM (active); in assay [7] it was 10.3 µM (active). Further, in assay [7], the viability change was -12.9%. The outcome in assay [8] was inactive.
